Compounds with a hit are over-represented: about 0.5% of the library has one in this group of screens.
Tat transport: E. coli Tat export inhibitors, primary screen, MC4100, TorA-mCherry reporter, fluorescence, single point | inhibition, % at 10 µM | 340,000 tested, 0.036% active | AID 488895, 2010;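 active means mean replicate inhibition at least 50% and at least half of replicates individually reaching 50%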;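 further: exported cargo escapes ClpAP degradation while cytoplasmic cargo is degraded and loses fluorescence; 0% = median of neutral control wells and 100% = median of NaSCN control wells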
AddAB inh: growth inhibition of E. coli expressing H. pylori AddAB, primary screen, AddAB inhibitor project, absorbance | inhibition, % at 11.9 µM | 330,000 tested, 0.29% active; in the data active means inhibition above about 12%;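 further: 0% = vehicle wells of infected cells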
E coli growth-1: E. coli V3065 growth inhibition, primary screen, counter-screen for AddAB inhibitor project, absorbance, OD600. inhibition, % at 11.9 µM. 18 h. 330,000 tested, 0.27% active;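 active means inhibition above the campaign's mean inhibition across all tested compounds plus 3 SD, cut at about 9.9% in these data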;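 further: uninfected addAB+ strain grown without phage in ampicillin broth; 0% = DMSO wells and 100% = ciprofloxacin 0.95 µg/ml wells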
E coli growth-2: E. coli growth inhibition, primary screen, OD600; 330,000 tested, 0.21% active; Escherichia coli growth, 23 h; hits give low values; OD600 absorbance (test concentration not listed);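 active means OD600 absorbance below the run mean of sample wells minus 3.6 SD, in any replicate, cut at about 0.56 in these data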
phage Ecoli inh: growth loss of phage-infected E. coli, primary screen, RecBCD inhibitor project, absorbance, with phage, HTS; inhibition, % at 11.9 µM; 360,000 tested, 0.26% active; in the data active means inhibition above about 11%
AddAB confirm: growth loss of phage-infected E. coli expressing H. pylori AddAB, confirmation, AddAB inhibitor project, absorbance, E. coli V3065, T4 phage, triplicate; shares compounds with AddAB inh; OD; T4 phage with gene 2 nonsense mutations; inhibition, % at 11.9 µM; 880 tested, 64% active;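 active means mean inhibition above a set limit taken from the earlier primary screen, cut at about 13% in these data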;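 further: higher means less bacterial growth since AddAB block lets phage replicate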
RecBCD counter: growth loss of RecBCD+ E. coli with mutant T4 phage, counter-screen for AddAB inhibitor project, absorbance, V66 E. coli; OD growth; AID 488955, 2010; inhibition, % at 11.9 µM; 880 tested, 73% active; shares compounds with AddAB inh;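 active means mean inhibition above the mean of solvent-only control wells plus 3 SD, cut at about 4% in these data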;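 further: optical density read after an 18 h incubation at 37 °C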
Bact viability: bacterial viability inhibition counter-screen, confirmation, counter-screen for AddAB inhibitor project, absorbance; inhibition, % at 11.9 µM; absorbance (AddAB counterscreen); shares compounds with AddAB inh; 880 tested, 35% active; in the data active means inhibition above about 25%
RecBCD conf: growth loss of phage-infected RecBCD+ E. coli, confirmation, RecBCD inhibitor project, absorbance, E. coli V66, T4 gene 2 phage; shares compounds with phage Ecoli inh; E. coli V66 + T4 2- phage, growth OD; inhibition, % at 11.9 µM; 890 tested, 45% active; AID 651982, 2013;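 active means mean inhibition over triplicates exceeding the hit threshold derived in the original primary screen, cut at about 11% in these data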
Ecoli viability: E. coli viability inhibition, counter-screen for RecBCD inhibitor project, absorbance, high throughput. shares compounds with phage Ecoli inh. absorbance (OD) growth. inhibition, % at 11.9 µM. 890 tested, 29% active; in the data active means inhibition above about 20%;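 further: E. coli strain V66 grown with compound alone and no phage infection; 0% = bacteria with DMSO vehicle only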
AddAB phage OD: growth loss of phage-infected AddAB-carrying E. coli, confirmation, counter-screen for RecBCD inhibitor project, absorbance, E. coli V3065, T4 phage; shares compounds with phage Ecoli inh; E. coli expressing H. pylori AddAB + T4 phage, OD growth; gene 2 mutant T4, recBCD-deleted host; inhibition, % at 11.9 µM; 890 tested, 45% active;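 active means mean inhibition above the solvent-only control wells' mean plus 3 SD, cut at about 22% in these data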;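 further: higher means less bacterial growth from phage killing when AddAB is blocked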
An asterisk follows results filed as active.

For O=S(=O)(Oc1ccccc1)c1cccnc1 the results were Tat transport 1, AddAB inh -1, E coli growth-1 -1, E coli growth-2 0.7, phage Ecoli inh 101*, RecBCD conf -3, Ecoli viability -2 and AddAB phage OD -3.
For CCc1cn([C@H]2C[C@H](O)[C@@H](CO)O2)c(=O)[nH]c1=O the results were Tat transport 20, AddAB inh 19*, E coli growth-1 14*, phage Ecoli inh 12*, AddAB confirm 38*, RecBCD counter 11*, Bact viability 10, RecBCD conf 14*, Ecoli viability 8 and AddAB phage OD 23*.
`CCCNC(=O)c1ccc2c(=O)c(O)c(-c3ccc(Cl)c([N+](=O)[O-])c3)[nH]c2c1` gave Tat transport 2, AddAB inh 14*, E coli growth-1 11*, phage Ecoli inh 16*, AddAB confirm 11, RecBCD counter 13*, Bact viability 12, RecBCD conf 10, Ecoli viability 12 and AddAB phage OD 14.
For CCn1cc(C(=O)NCC(C)C)c(=O)c2cc(F)c(N3CCN(C)CC3)cc21 the results were AddAB inh 99*, E coli growth-1 100*, E coli growth-2 0.075*, phage Ecoli inh 87*, AddAB confirm 100*, RecBCD counter 100*, Bact viability 101*, RecBCD conf 90*, Ecoli viability 101* and AddAB phage OD 102*.
For COC(=O)C1CC2CCC(O)CC2N1Cc1ccc(C(C)(C)C)cc1 (stereo not drawn) the results were E coli growth-2 0.7.
`CN(C)c1cc(NN=Cc2ccccc2)nc(N(C)C)n1` gave E coli growth-2 0.62.
For Oc1c(C(Nc2ccccn2)c2cccnc2)cc(Cl)c2cccnc12 (stereo not drawn) the results were Tat transport 2, AddAB inh 12, E coli growth-1 10*, E coli growth-2 0.68, phage Ecoli inh 18*, RecBCD conf 2, Ecoli viability 5 and AddAB phage OD 17.
O=C(NCc1ccc2c(c1)OCO2)Nc1cccc(Cl)c1 was read as Tat transport 1, AddAB inh 0, E coli growth-1 0, E coli growth-2 0.68 and phage Ecoli inh 2.
`CCOC(=O)CC1c2ccc(C(F)(F)F)cc2S(=O)(=O)N1C(C)C` (stereo not drawn) gave E coli growth-2 0.69.
`O=C(C1=CC(C2CCCCC2)CC(OCc2ccc(CO)cc2)O1)N1CCN(Cc2ccc3c(c2)OCO3)CC1` (stereo not drawn) gave E coli growth-2 0.73.
`C=CCNC(=S)NN=C(C)c1ccc(-n2ccnc2)cc1` gave E coli growth-2 0.68.
`CCC(=O)NC(c1ccco1)c1cc(Cl)c2cccnc2c1O` (stereo not drawn) gave Tat transport 4, AddAB inh 16*, E coli growth-1 15*, E coli growth-2 0.71, phage Ecoli inh 13*, AddAB confirm 5, RecBCD counter 11*, Bact viability 1, RecBCD conf 2, Ecoli viability 4 and AddAB phage OD 18.
`CCCCC(=O)NC(c1ccc(OC)cc1)c1ccc2cccnc2c1O` (stereo not drawn) gave phage Ecoli inh 10.
Screening CCCC(=O)NC(c1ccc(N(C)C)cc1)c1ccc2cccnc2c1O (stereo not drawn) returned Tat transport 1, AddAB inh 31*, E coli growth-1 28*, phage Ecoli inh 26*, AddAB confirm 25*, RecBCD counter 22*, Bact viability 20, RecBCD conf 17*, Ecoli viability 24* and AddAB phage OD 29*.
Screening O=C(CN1C(=O)S/C(=C\c2ccccc2)C1=O)NNC(=O)c1ccccc1O returned Tat transport -8, AddAB inh 19*, E coli growth-1 17*, E coli growth-2 0.7, phage Ecoli inh 14*, AddAB confirm 16*, RecBCD counter 14*, Bact viability 12, RecBCD conf 6, Ecoli viability 7 and AddAB phage OD 7.
Screening O=C(O)c1ccccc1NC(c1ccccc1)c1ccc2cccnc2c1O (stereo not drawn) returned Tat transport 12 and phage Ecoli inh 10.
`CC(C)(O)C1CC[C@@](C)(C2CC[C@]3(C)C2C(O)CC2[C@@]4(C)CCC(O)C(C)(C)C4C(OC4OC(CO)C(O)C(O)C4OC4OCC(O)C(O)C4O)C[C@]23C)O1` (stereo partly drawn) gave E coli growth-2 0.66.
For O=c1[nH]cnc2c1ncn2[C@H]1CC[C@@H](CO)O1 the results were Tat transport 8, AddAB inh 97*, E coli growth-1 98*, phage Ecoli inh 101*, AddAB confirm 98*, RecBCD counter 96*, Bact viability 98*, RecBCD conf 98*, Ecoli viability 100* and AddAB phage OD 99*.
`COc1ccc(OC)c(NC(=O)Nc2nnc(N3CCCCC3C)s2)c1` (stereo not drawn) gave Tat transport 2, AddAB inh 13*, E coli growth-1 13*, E coli growth-2 0.69, phage Ecoli inh 13*, AddAB confirm 2, RecBCD counter 17*, Bact viability -2, RecBCD conf 10, Ecoli viability 12 and AddAB phage OD -5.
For CCn1cc(C(=O)NCCCO)c(=O)c2cc(F)c(N3CCN(C)CC3)cc21 the results were Tat transport 94*, AddAB inh 99*, E coli growth-1 99*, E coli growth-2 0.071*, phage Ecoli inh 100*, AddAB confirm 100*, RecBCD counter 99*, Bact viability 100*, RecBCD conf 99*, Ecoli viability 100* and AddAB phage OD 98*.
`CC(C)c1ccc2c(c1)CC[C@H]1[C@](C)(CN)CCC[C@]21C` gave Tat transport 3 and phage Ecoli inh 4.

Screening data (PubChem)
